Source: PubChem (Bradner/Qi Labs at DFCI)
CBX7 inh – inhibitors of human CBX7 binding to H3K27me3 peptide; normalised signal (fraction of DMSO) (test concentration not listed); AID 1224903; AlphaScreen His6-CBX7 / biotin-H3K27me3 peptide binding; stronger effect = lower value; hit rate 1.1% among 66,000; O95931; in the data active means normalised signal below about 0.5
Target sequence (O95931 whole entry, looked up): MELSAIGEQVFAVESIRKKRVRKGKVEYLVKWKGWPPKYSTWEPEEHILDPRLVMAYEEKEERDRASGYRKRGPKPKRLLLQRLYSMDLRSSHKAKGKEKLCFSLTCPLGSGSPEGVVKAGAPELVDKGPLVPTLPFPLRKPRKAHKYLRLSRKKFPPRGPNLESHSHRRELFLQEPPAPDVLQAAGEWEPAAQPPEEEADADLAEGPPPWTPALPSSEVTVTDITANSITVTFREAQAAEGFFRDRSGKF
Large screens that a line does not name were inactive; ! = not confirmed by another sample. Only a selection was taken, and hits are over-represented in it overall.

COc1ccc(-n2ccnc2SCC(=O)Nc2cc(Cl)ccc2OC)cc1	none
O=C(CSc1nnc(-c2cccs2)n1CCc1ccccc1)Nc1ccc(F)cc1	none
COc1ccc(-c2cc3ccccc3n2CC(O)CN2CCCCC2)cc1 (stereo not drawn)	none
COc1ccc(-c2cn(-c3ccc(Cl)cc3)c(SCC(=O)Nc3cccc(C)c3)n2)cc1OC	none
COc1ccccc1NC(=O)c1c(NCc2sccc2C)sc2c1CCCCC2	none
CCc1ccc(NC2c3ccccc3C(=O)N2c2ccc(Cl)cc2)cc1 (stereo not drawn)	none
COc1ccc(-n2ccnc2SCC(=O)Nc2ccc(Cl)cc2)cc1	none
Cc1c2cnn(CC(=O)N3CCN(Cc4ccccc4)CC3)c(=O)c2c(C)n1Cc1ccccc1	none
O=C(CS(=O)(=O)c1nc(-c2ccc3c(c2)OCO3)cn1-c1ccccc1)Nc1cccc(Cl)c1	none
COc1ccc(C(=O)c2cn(Cc3ccc(C)cc3)c3ccccc3c2=O)cc1	none
COc1ccc(CNC(=O)CCc2nc3sc4c(c3c(=O)[nH]2)CCCC4)cc1	none
CCOc1ccc(NC2c3ccccc3C(=O)N2Cc2ccccc2Cl)cc1 (stereo not drawn)	none
Cc1cccc(NC(=O)CSc2nnc(Cc3cc(=O)[nH]c(=O)[nH]3)n2-c2ccc(Cl)cc2)c1	none
Cc1nnc(NC(=O)c2ccc(S(=O)(=O)N3CCCCCC3)cc2)o1	CBX7 inh 0.002
CCC(=C(c1ccc(OC)cc1)c1ccc(OC)cc1)c1cn(CCN(C)C)c2ccccc12	CBX7 inh 0.32
COC(=O)c1c[nH]n2c(NC3CCCC3)c(-c3ccc(C)cc3)nc12	none
CC(Nc1oc(COc2ccccc2F)nc1C#N)c1ccccc1 (stereo not drawn)	none
Cc1ccc2[nH]c3c(c2c1)CCCC3NCc1ccc(F)cc1 (stereo not drawn)	CBX7 inh 0.43
O=C(Nc1ccc2nc3n(c(=O)c2c1)CCCCC3)c1cccnc1	none
Brc1ccc(-c2nc(-c3ccccc3)c(-c3ccc(Oc4ccccc4)cc3)[nH]2)cc1	none
COc1ccc(OC)c(NC(=O)c2c(NCc3cccs3)sc3c2CCC3)c1	none
Cc1noc(/C=C/c2cccs2)c1S(=O)(=O)N1CCCC(C(=O)Nc2cccnc2)C1 (stereo not drawn)	none
CCN(CC)c1ccc(C2CC(=O)C3=C(C2)Nc2ccccc2NC3c2ccc(OC)cc2)cc1 (stereo not drawn)	none
Cc1ccc(C)c(Nc2cc(C(=O)NCCN3CCOCC3)c3ccccc3n2)c1	none
CCCOc1cccc(-c2cc(C(=O)O)c3ccccc3n2)c1	none
CCOc1ccc(C2CC(=O)NC3=C2C(=O)CCC3)cc1OC (stereo not drawn)	none
C#CC(C)(C)N1CCC(O)(c2ccccc2)C(C)C1 (stereo not drawn)	none
Cc1ccc(C)c(-c2[nH]c(-c3ccc(O)cc3)nc2-c2ccccc2)c1	none
CCN1CCCC1CNC(=O)c1cc(-c2ccc(C)c(C)c2)nc2ccccc12 (stereo not drawn)	none
CCc1cc(-c2n[nH]c(C)c2Oc2ccccc2)c(O)cc1OC	none
Cc1nnc(Sc2cc(C(=O)NCCN3CCCCCC3)c3ccccc3n2)s1	none
CCN(CC)CCNc1ncnc2c1cnn2-c1cccc(C)c1	none
COc1ccc(NC(=O)c2c(NCc3cccs3)sc3c2CCCCC3)cc1	none
CCCCCn1c(CNC(=O)c2ccc(OC)c(OC)c2)nc2ccccc21	none
c1ccc(-c2nc(-c3cccnc3)[nH]c2-c2ccccc2)cc1	CBX7 inh 0.308!
COc1ccc(-c2cn3c(C)c(C(=O)Nc4ccc(F)cc4)sc3n2)cc1	none
Cc1cccc(-c2noc(CN(C(=O)c3cccc(Cl)c3)C(C)C)n2)c1	none
COc1ccc(/C=C/c2nn3c(-c4ccccc4)nnc3s2)cc1	none
CC(C)(C)c1ccc2c(c1)N(CC(=O)NCc1ccc(F)cc1Cl)C(=O)CO2	none
CC1CCc2cc(F)ccc2N1C(=O)CCCN1C(=O)c2cccnc2C1=O (stereo not drawn)	CBX7 inh 0.47
CCOc1ccc(NC2c3ncccc3C(=O)N2Cc2ccc(F)cc2)cc1 (stereo not drawn)	CBX7 inh 0.5
CC(C)(C)c1ccccc1OCC(=O)Nc1nc(-c2ccccc2)cs1	none
COc1ccccc1Nc1nc(-c2ccc(C)cc2)nc2ccccc12	none
CCOc1ccc2nc(N3CCCC(C(=O)N4CCN(c5cccc(C)c5)C(C)C4)C3)sc2c1 (stereo not drawn)	CBX7 inh 0.49
Cc1cccc(Nc2nc(-c3ccncc3)cs2)c1	none
CCc1nnc(NC(=O)c2ccc(S(=O)(=O)N3CC(C)CC(C)C3)cc2)o1 (stereo not drawn)	none
COc1ccc(Nc2ncc(C(=O)Nc3cccc(Cl)c3)c3ccccc23)cc1	CBX7 inh 0.2
Cn1cnc2cc(NCc3ccc(Br)cc3)ccc21	none
COc1ccc(CCN2C(=O)N(c3ccccc3)C(=O)C2CC(=O)Nc2ccc(F)cc2)cc1OC (stereo not drawn)	none
COc1ccc(Nc2cc(C(=O)NCCN3CCCC3)c3ccccc3n2)cc1	none
O=C(NCc1ccc(F)cc1)c1ccc2c(c1)NC(=O)c1ccccc1N2	none
Cc1ccc(-n2ncc(C(=O)Nc3ccccc3C)c2C2CCNCC2)cc1	none
Cc1cc(NC(=O)c2ccc3c(c2)N(C)CCS3)ccc1Br	none
COc1ccc(C(=O)Nc2ccc(-c3nc4ccccc4[nH]3)cc2)c(OC)c1	none
O=C1c2ccccc2C(=O)N1c1cccc(-c2csc(Nc3ccc(Oc4ccccc4)cc3)n2)c1	none
CCc1ccc(NS(=O)(=O)c2ccc3c(c2)NC(=O)CC(=O)N3)cc1	none
CC1CCN(c2oc(-c3ccccc3)nc2C#N)CC1	CBX7 inh 0.41
COC(=O)c1c[nH]n2c(NC3CCCCC3)c(-c3ccc(C)cc3)nc12	none
COc1ccc(-c2csc(Nc3ccccc3OC)n2)cc1	none
Cc1ccc(S(=O)(=O)Nc2nc3ccccc3nc2N2CCN(C)CC2)cc1	none
Cc1ccc(N2CCN(c3nc(-c4ccccc4)c4cc(C)ccc4n3)CC2)c(C)c1	none
Cc1ccccc1CSc1nnc(Cc2cc(=O)[nH]c(=O)[nH]2)n1-c1ccccc1	none
c1cncc(-c2nc3ccccc3[nH]2)c1	none
O=C(O)c1c[nH]n2c(=O)cc(CSc3ccc(Cl)cc3)nc12	none
COc1ccc(-c2nc(-c3ccccc3)c(-c3cccs3)[nH]2)c(OC)c1	none
COc1ccc(-n2nnc3c(=O)n(CC(=O)Nc4cccc(C)c4C)cnc32)cc1	none
CC(C)c1ccc(NC(=O)c2cc3c(s2)-c2ccccc2OC3)cc1	none
Cc1cccc(N2CCN(C(=O)c3ccc(NC4=NC5CS(=O)(=O)CC5S4)cc3)CC2)c1C (stereo not drawn)	none
COc1ccc(NC(=O)c2c(NCc3cccs3)sc3c2CCC3)cc1	none
O=C(Nc1nnc(C2CC2)o1)c1ccc(S(=O)(=O)N2CCCC2)cc1	CBX7 inh 0.45
COc1ccc(-c2noc(N(C)CC(=O)Nc3cc(C)on3)n2)cc1	CBX7 inh 0
Cc1nnc(NC(=O)c2ccc(S(=O)(=O)N3CCCCC3)cc2)o1	CBX7 inh 0.021
Oc1ccc(-c2nc(-c3ccccc3)c(-c3ccc(F)cc3)[nH]2)cc1O	none
COc1ccc(Cl)cc1NC(=O)Cn1c(=O)n(Cc2ccc(C)cc2)c(=O)c2cccnc21	none
COc1ccc(Cl)cc1NS(=O)(=O)c1ccc2c(c1)CCN2C(C)=O	none
OC(COc1ccc(Br)cc1)Cn1c(C(F)(F)F)nc2ccccc21 (stereo not drawn)	none
O=C(O)c1cccc(Nc2nc(-c3c[nH]c4ccccc34)cs2)c1	none
CCCCn1cnc2cc(NCc3ccccc3OCC)ccc21	CBX7 inh 0.19
COc1ccc(-c2csc(Nc3ccc(O)cc3)n2)cc1OC	none
CCOC(=O)c1c(NC(=O)c2ccc(S(=O)(=O)N(C)C)cc2)sc2c1CCN(CC)C2	none
CCc1nnc(NC(=O)c2ccc(S(=O)(=O)N(C)Cc3ccccc3)cc2)o1	CBX7 inh 0.43
